Results as given in PubChem BioAssay.
Unmarked numbers belong to inactive results. How the calls were made is not given here.

These compounds were tested against Pantothenate synthetase (Mycobacterium tuberculosis (strain ATCC 25618 / H37Rv)) (UniProt P9WIL5) (assay: Coupled enzyme confirmation of inhibitors against recombinant Mtb PanC (AID 375;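 further: 0% = full reaction with vehicle and 100% = no enzyme background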)). Conditions: coupled enzyme assay; at 10 µM, stronger effect = higher value.
Sequence of Pantothenate synthetase (Mycobacterium tuberculosis (strain ATCC 25618 / H37Rv)) (P9WIL5 whole entry, looked up): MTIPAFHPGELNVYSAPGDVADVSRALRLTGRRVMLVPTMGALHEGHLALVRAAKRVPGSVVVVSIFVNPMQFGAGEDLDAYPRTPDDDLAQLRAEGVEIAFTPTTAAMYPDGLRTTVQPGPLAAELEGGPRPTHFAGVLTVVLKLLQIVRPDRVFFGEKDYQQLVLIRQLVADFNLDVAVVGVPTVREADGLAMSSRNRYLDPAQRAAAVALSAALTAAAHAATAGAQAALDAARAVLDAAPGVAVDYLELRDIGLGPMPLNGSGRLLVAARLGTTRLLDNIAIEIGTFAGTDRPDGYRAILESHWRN

Compound | inhibition [%]
CCCNC(=O)C1=C(C)C(=O)OC12CCC(C)CC2 (stereo not given) | 0
Cc1nn(S(=O)(=O)N2CCCCC2)c(C)c1Br | 0
O=c1[nH]c(Nc2ccccc2)cc2ccccc12 | 0
CCN(C(=O)c1cc(Cl)ccc1OC)c1ccccc1 | 0
COc1ccccc1Nc1nc(N)nc(CSc2nccc(C)n2)n1 | 0
CCC1(C)Cc2c(C#N)c(N)n(N)c(=S)c2CO1 (stereo not given) | 0
Cn1c(=O)c2c(nc(NCc3ccco3)n2C/C=C/c2ccccc2)n(C)c1=O | 0
CCOc1ccccc1-n1c(SCC(=O)NCc2ccco2)nnc1-c1ccncc1 | 1
CCOC(=O)C1=C(c2ccccc2)N2CCN=C2S1 | 3
C=CCn1c(SCC(=O)Nc2ccccc2OC)nnc1-c1ccco1 | 4
O=C1CCn2nc(-c3ccc(Cl)cc3)cc2N1 | 0
O=C(CCSc1nnc(-c2ccncc2)o1)Nc1ccccc1 | 0
Cc1cc(NC(=O)C2=C(O)c3ccccc3S(=O)(=O)N2C)no1 | 0
c1ccc(-c2cnc(CSc3ncnc4sccc34)o2)cc1 | 0
CCOC(=O)C1CCCN(CCCc2ccccc2)C1 (stereo not given) | 0
Cc1nc(SC2C=CS(=O)(=O)C2)n[nH]1 (stereo not given) | 5
COCCNC(=O)c1snc2ccc(Cl)cc12 | 0
CC1(CC(=O)O)C(=O)N=C2C=CC=CN21 (stereo not given) | 0
CCc1[nH]nc2c1C1(CCN(C(=O)OCc3ccccc3)CC1)C(C#N)=C(N)O2 | 0
CC(C)Cn1c(N)c(C(=O)NCc2cccs2)c2nc3ccccc3nc21 | 1

Compound | inhibition [%]
CCN1CCN(C(=O)Cn2ncc3ccsc3c2=O)CC1 | 0
CC(C(=O)Nc1ccccc1-c1ccccc1)N1CCOCC1 (stereo not given) | 1
Cc1nn(-c2ccc(Cl)cc2)c2sc(C(=O)N3CCN(c4ccccn4)CC3)cc12 | 4
CCOC(=O)c1[nH]c2ccccc2c1NC(=O)C(CC)CC | 8
O=C(CN1C(=O)c2ccccc2C1=O)Nc1ccccc1C(=O)N1CCCC1 | 1
CS(=O)(=O)Nc1ccc(S(=O)(=O)Nc2nccs2)cc1 | 0
COCCn1nnnc1C(C(C)C)N(Cc1cccnc1)Cc1ccccc1Cl (stereo not given) | 2
C[C@]12CC[C@@H]3c4ccc(OC(=O)c5ccccc5)cc4CC[C@H]3[C@@H]1CC[C@@H]2O | 0
O=C(CN1C(=O)NC(Cc2ccccc2)C1=O)Nc1ccccc1 (stereo not given) | 0
CC1CCc2cc(F)cc3c(O)c(C(=O)NCC4CCCO4)c(=O)n1c23 (stereo not given) | 2
O=C(Oc1cc2oc(=O)c3c(c2cc1Cl)CCCC3)c1ccco1 | 0
CCOC(=O)c1cc2sccc2n1Cc1ccccc1 | 1
CC(C)C(=O)Nc1cccc(NC(=O)c2cccnc2)c1 | 1
O=C(CN(C(=O)CCC(=O)Nc1nccs1)c1ccccc1F)NCC1CCCO1 (stereo not given) | 2
COC(=O)c1cc(Br)c(=O)n(Cc2cccnc2)c1 | 9
CN1CCCN(C(c2ccccc2)c2ccc(Cl)cc2)CC1 (stereo not given) | 0
COc1ccc(CN2C(=O)C(O)(CC(=O)c3c(C)n[nH]c3C)c3ccccc32)cc1OC (stereo not given) | 0
CCc1nnc(NC(=O)c2ccc(COc3ccccc3)o2)s1 | 6
CCOc1ccc(OCc2cccc(C(=O)N3CCCC3)c2)cc1 | 6
COc1ccc(S(=O)(=O)NCCCN2CCOCC2)c2ccccc12 | 0
